A number with no mark means an inactive call. For some of these results: Measured potencies and affinities stand elsewhere. Activity calls are given as the source filed them. Unless noted, how the calls were made is not given here.
Experiments:
[1] = antimalarial activity against Dd2 strain (AID 2302;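 active means growth inhibition above 50% at the single 2 µM test dose, taken to imply half-maximal potency below 2 µM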;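 further: 0% = DMSO untreated growth and 100% = chloroquine plus artemisinin killed control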); details: P. falciparum Dd2 in RBCs, LDH growth readout, 72 h; at 2 µM; hits give high values
[2] = HepG2 cytotoxicity, primary screen, cytotoxicity control for P. falciparum antimalarial project, cell-based, ATP luminescence (AID 2303;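 active means inhibition above 50%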;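 further: 0% = DMSO wells and 100% = digitonin-killed cells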); details: HepG2 viability, 24-48 h, at 10 µM, hits give high values
[3] = biological target: L-lactate dehydrogenase (Plasmodium falciparum (isolate CDC / Honduras)) (UniProt Q27743); test: PfLDH activity inhibition – cell lysate, 3D7 strain, counter-screen for P. falciparum growth inhibition project (AID 2304);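 further: 0% = vehicle and 100% = reference inhibitor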; details: P. falciparum 3D7 crude extract, LDH APAD/NBT absorbance; at 2 µM; hits give high values
L-lactate dehydrogenase (Plasmodium falciparum (isolate CDC / Honduras)), sequence (Q27743 whole entry, looked up): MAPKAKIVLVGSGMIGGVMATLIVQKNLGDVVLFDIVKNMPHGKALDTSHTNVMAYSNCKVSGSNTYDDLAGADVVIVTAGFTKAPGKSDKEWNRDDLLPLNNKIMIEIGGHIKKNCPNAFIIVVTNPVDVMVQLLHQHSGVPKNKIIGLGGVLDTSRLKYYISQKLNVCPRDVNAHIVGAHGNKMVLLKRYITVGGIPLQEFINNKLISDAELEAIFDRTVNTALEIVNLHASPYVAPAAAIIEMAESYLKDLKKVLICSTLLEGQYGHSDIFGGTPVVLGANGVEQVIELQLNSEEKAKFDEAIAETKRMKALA

[4] = inhibition of 3D7 malaria parasite growth – strain 3D7 (AID 2306);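 further: 0% = DMSO wells and 100% = chloroquine plus artemisinin control wells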; details: P. falciparum 3D7 erythrocytic growth, LDH absorbance, 72 h; at 2 µM; hits give high values
[5] = biological target: Calcium-dependent protein kinase 1 (Plasmodium falciparum (isolate 3D7)) (UniProt P62344); test: PfCDPK1 kinase inhibitors, biochemical, TCAMS library (AID 1159585; cut-off not given, nearly all actives have IC50 up to about 0.98 µM;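 further: inhibitors leave more ATP so luminescence rises with inhibition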); details: recombinant PfCDPK1, Kinase-Glo ATP depletion luminescence
Calcium-dependent protein kinase 1 (Plasmodium falciparum (isolate 3D7)), sequence (P62344 whole entry, looked up): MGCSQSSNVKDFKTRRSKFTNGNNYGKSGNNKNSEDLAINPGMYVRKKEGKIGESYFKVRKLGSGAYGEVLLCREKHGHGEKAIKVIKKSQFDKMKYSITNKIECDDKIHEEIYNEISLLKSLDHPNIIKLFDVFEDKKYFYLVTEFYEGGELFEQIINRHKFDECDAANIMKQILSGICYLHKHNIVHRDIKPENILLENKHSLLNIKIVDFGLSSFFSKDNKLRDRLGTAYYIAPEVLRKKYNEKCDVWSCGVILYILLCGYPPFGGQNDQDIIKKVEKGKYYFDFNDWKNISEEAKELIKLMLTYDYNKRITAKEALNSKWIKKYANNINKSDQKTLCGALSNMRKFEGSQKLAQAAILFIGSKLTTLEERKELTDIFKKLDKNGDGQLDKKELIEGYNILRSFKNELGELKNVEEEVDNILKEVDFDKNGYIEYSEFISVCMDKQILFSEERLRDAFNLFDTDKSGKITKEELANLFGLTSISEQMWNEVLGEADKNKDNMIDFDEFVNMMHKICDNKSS

[6] = biological target: Plasmodium falciparum protein kinase 6 (PK6, PF3D7_1337100) (UniProt Q8IDW1); test: PfPK6 kinase inhibitors, biochemical, TCAMS library (AID 1159586); details: recombinant PfPK6, Kinase-Glo ATP depletion luminescence
Plasmodium falciparum protein kinase 6 (PK6, PF3D7_1337100), sequence (Q8IDW1 1-305): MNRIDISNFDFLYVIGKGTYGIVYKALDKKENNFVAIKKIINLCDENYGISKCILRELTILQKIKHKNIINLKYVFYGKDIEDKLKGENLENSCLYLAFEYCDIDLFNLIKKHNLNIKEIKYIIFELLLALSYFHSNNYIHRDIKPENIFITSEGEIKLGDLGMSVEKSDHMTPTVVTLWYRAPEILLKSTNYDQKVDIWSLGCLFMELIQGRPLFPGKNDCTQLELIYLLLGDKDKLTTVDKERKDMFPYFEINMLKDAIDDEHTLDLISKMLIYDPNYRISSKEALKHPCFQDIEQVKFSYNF

[7] = biological target: Protein kinase 7 (PK7), Plasmodium falciparum 3D7 (PF3D7_0213400) (UniProt Q7YTF7); test: inhibition of Plasmodium PK7 catalytic activity – biochemical, TCAMS antimalarial set, Kinase-Glo luminescence (AID 1159587); details: recombinant PfPK7, Kinase-Glo ATP depletion luminescence
Protein kinase 7 (PK7), Plasmodium falciparum 3D7 (PF3D7_0213400), sequence (Q7YTF7 1-343): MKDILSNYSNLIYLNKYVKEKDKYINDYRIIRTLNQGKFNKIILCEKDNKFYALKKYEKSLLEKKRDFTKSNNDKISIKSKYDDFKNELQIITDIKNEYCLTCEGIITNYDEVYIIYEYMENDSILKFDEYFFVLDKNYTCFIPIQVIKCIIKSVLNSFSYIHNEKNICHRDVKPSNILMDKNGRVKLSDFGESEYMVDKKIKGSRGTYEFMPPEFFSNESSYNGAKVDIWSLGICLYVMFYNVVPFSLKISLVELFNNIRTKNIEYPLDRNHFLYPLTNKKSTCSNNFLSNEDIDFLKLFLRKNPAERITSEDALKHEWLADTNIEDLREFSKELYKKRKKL

[8] = biological target: Calcium-dependent protein kinase 4 (Plasmodium falciparum (isolate 3D7)) (UniProt Q8IBS5); test: PfCDPK4 kinase inhibitors, biochemical, TCAMS library (AID 1159588; cut-off not given, nearly all actives have IC50 up to about 0.91 µM); details: recombinant PfCDPK4, Kinase-Glo ATP depletion luminescence
Calcium-dependent protein kinase 4 (Plasmodium falciparum (isolate 3D7)), sequence (Q8IBS5 whole entry, looked up): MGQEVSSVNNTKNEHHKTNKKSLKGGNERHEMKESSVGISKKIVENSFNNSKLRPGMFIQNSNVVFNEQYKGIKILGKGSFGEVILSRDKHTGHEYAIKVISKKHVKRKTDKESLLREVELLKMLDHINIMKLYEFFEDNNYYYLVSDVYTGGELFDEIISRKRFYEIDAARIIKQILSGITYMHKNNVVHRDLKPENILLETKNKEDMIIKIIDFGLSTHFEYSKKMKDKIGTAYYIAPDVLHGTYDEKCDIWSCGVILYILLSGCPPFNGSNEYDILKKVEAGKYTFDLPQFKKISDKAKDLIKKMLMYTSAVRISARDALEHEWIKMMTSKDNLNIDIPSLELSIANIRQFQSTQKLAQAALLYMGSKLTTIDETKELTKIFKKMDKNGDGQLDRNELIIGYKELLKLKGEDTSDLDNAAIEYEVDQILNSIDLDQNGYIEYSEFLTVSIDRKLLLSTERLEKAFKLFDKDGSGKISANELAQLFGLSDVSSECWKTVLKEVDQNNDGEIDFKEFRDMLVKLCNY

Compound	growth inhibition [1]	inhibition [2]	inhibition [3]	growth inhibition [4]	outcome [5]	outcome [6]	outcome [7]	outcome [8]
C[C@@H](CC1CCCCC1)NCc1cccc(NS(=O)(=O)c2ccc(O)c(-c3ccno3)c2)c1	4%	-2%	-6%	88% (active)	inactive	inactive	inactive	inactive
CCN(CC)CCN(Cc1ccc(-c2ccc(C(F)(F)F)cc2)cc1)C(=O)Cn1cc(Cc2cnn(C)c2)c(=O)nc1/C=C/c1cccc(F)c1F	98% (active)	11%	-2%	95% (active)	inactive	inactive	inactive	inactive
O=C(Nc1ccc(Cn2ncc(N3CCCNCC3)c(Cl)c2=O)cc1)Nc1cccc(C(F)(F)F)c1	30%	20%	0%	101% (active)	inactive	inactive	inactive	inactive
Cc1cccc2[nH]c(-c3cccc(-c4ccc(NC(=O)c5cnc[nH]5)cc4)c3)nc12	48%	8%	3%	101% (active)	inactive	inactive	inactive	inactive
COc1ccc(Cc2c(C)nc3nc(N)nc(N)c3c2C)cc1	2%	61% (active)	8%	93% (active)	inactive	inactive	inactive	inactive
CN1CCC(N2CCN(Cc3ccc(-c4ccc(-c5nc6ccccc6[nH]5)s4)cc3)CC2)CC1	100% (active)	62% (active)	-3%	101% (active)	inactive	inactive	inactive	inactive
N#Cc1cnc2cc(-c3cnc(CNCCN4CCOCC4)s3)ccc2c1Nc1ccc(Oc2ccccc2)cc1	83% (active)	30%	2%	97% (active)	inactive	inactive	inactive	inactive
CCOC(=O)c1cccc(N/C(N)=N/c2nc(C)cc(NCCc3ccccc3)n2)c1	72% (active)	21%	-6%	102% (active)	inactive	inactive	inactive	inactive
COc1ccc(NC(=O)/C=C/c2ccccc2Cl)cc1OCCN1CCC(NCc2cccnc2)CC1	88% (active)	12%	1%	101% (active)	inactive	inactive	inactive	inactive
CN1CCN(c2ccc(-c3nc4c(C(N)=O)c(OCc5cc(Cl)cc(Cl)c5)ccc4[nH]3)cc2)CC1	85% (active)	45%	-2%	100% (active)	inactive	inactive	inactive	inactive
COc1ccc(C(O)CNC(C)CCc2ccccc2)cc1C(F)(F)F (stereo not given)	100% (active)	3%	1%	99% (active)	inactive	inactive	inactive	inactive
CC1CN(Cc2ccc(-c3ccc(-c4nc5ccccc5[nH]4)cc3)cc2)CC(C)O1 (stereo not given)	96% (active)	48%	3%	98% (active)	inactive	inactive	inactive	inactive
FC(F)(F)c1cc(CNCCCNc2nc3ccncc3[nH]2)ccc1Cl	15%	11%	2%	99% (active)	inactive	inactive	inactive	inactive
CC(C)C[C@H](NC(=O)c1cccc(F)c1)C(=O)N[C@H](/C=N/NC(=O)c1ccccc1)CCc1ccccc1	71% (active)	0%	2%	93% (active)	inactive	inactive	inactive	inactive
O=C(c1ccc(Br)o1)N1N=C(c2cccs2)CC1c1ccc(Br)cc1 (stereo not given)	45%	5%	-4%	96% (active)	inactive	inactive	inactive	inactive
COc1ccc(CN2CCC(NCc3ccc(C(F)(F)F)cc3)CC2)cc1	-1%	37%	2%	97% (active)	inactive	inactive	inactive	inactive
COc1cccc(NC(=O)Nc2ccc(Nc3nc(C)cc(N(C)C)n3)cc2)c1	100% (active)	14%	5%	101% (active)	inactive	inactive	inactive	inactive
Cc1cccc2[nH]c(-c3cccc(-c4cccc(CNCCc5ccncc5)c4)c3)nc12	99% (active)	20%	-2%	101% (active)	inactive	inactive	inactive	inactive
CN1CCN(Cc2cc(NC(=O)c3ccc(-c4ccc(Cl)cc4Cl)cc3)ccc2-c2ccccc2)CC1	21%	52% (active)	3%	95% (active)	inactive	inactive	inactive	inactive
CC(C)[C@H](NC(=O)c1ccc(O)c(-c2ccc(Cl)c(Cl)c2)c1)C(=O)NCCN(C)C	1%	-4%	-3%	92% (active)	inactive	inactive	inactive	inactive

— PubChem BioAssay
